Pf growth 48h – P. falciparum growth inhibition at 48 hours (one generation) | P. falciparum luciferase growth in erythrocytes, 48 h | Potency, µM (titrated, usually from 28.7 µM), inactives show top-dose activity change, negative = inhibition, most hits filed as inhibitors | hit rate 5.9% among 310,000 | AID 504832; note: potency is the fitted concentration of half-maximal effect; % is set by controls: 0 for no effect and ±100 for the full control effect
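Parasite viability was followed by luminescence of a genomically integrated firefly luciferase. Cultures held 0.1% parasitemia at 2% hematocrit (final), incubated under 5% CO2 at 37 C.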
Shiga inhibitor – Shiga toxin inhibition. Vero cells, Shiga toxin protein synthesis inhibition reporter. inhibition, % at 38.7 µM. hit rate 9.2% among 290,000; in the data active = inhibition mostly above about 28%, no sharp cut-off; inactive = mostly below about 43%; note: 0% is about no effect
LmPK inhibitor – blocks Leishmania mexicana pyruvate kinase activity; Q27686; purified LmPK, Kinase-Glo ATP luminescence, 1 h; Potency, µM (titrated, usually from 57.5 µM), inactives show at the highest dose activity change, negative = inhibition, usual class: inhibitors; hit rate 0.37% among 290,000; AID 1721; note: potency is the fitted concentration of half-maximal effect; % is set by controls: 0 for no effect and ±100 for the full control effect
Target sequence (Q27686 whole entry, looked up): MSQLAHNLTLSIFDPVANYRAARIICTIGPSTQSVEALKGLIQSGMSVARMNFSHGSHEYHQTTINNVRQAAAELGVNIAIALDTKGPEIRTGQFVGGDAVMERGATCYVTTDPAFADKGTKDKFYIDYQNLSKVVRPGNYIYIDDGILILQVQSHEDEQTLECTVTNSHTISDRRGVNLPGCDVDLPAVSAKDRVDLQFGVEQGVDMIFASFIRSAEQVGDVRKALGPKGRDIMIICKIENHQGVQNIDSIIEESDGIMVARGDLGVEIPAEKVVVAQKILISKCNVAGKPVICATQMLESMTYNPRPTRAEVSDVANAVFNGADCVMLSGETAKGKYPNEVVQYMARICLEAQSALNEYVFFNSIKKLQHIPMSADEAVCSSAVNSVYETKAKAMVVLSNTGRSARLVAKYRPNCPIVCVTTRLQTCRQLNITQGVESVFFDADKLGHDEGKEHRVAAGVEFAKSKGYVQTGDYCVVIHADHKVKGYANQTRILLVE
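0.1 nM LmPK, 0.5 mM PEP, 0.1 mM ADP; 50 mM imidazole pH 7.2, 7 mM MgCl2, 50 mM KCl; 1 h RT. Kinase-Glo luminescence readout, normalized to no-enzyme (full inhibition) and uninhibited wells.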
CHX counter – counter-screen hit for Shiga toxin inhibitors, cycloheximide; cell reporter, cycloheximide protein synthesis inhibition counterscreen; max response, %; hit rate 12% among 300,000; AID 2314; in the data active = max response mostly above about 13%, no sharp cut-off; inactive = mostly below about 14%; note: read at 38.3 µM for the half of the compounds with a filed dose; 0% is about no effect
Pf growth 96h – P. falciparum growth inhibition at 96 hour, primary screen for plastid delayed-death inhibitors. P. falciparum luciferase reporter growth, 96 h. hit rate 6.9% among 320,000. AID 504834. Potency, µM (titrated, usually from 28.7 µM), for inactives: at the highest dose activity change, negative = inhibition, hits mostly inhibitors; note: potency is the fitted concentration of half-maximal effect; % is set by controls: 0 for no effect and ±100 for the full control effect
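Two parasite generations (96 h, 37 C, 5% CO2) of compound exposure in infected erythrocytes (0.05% parasitemia, 2% hematocrit). Luciferase-reporter P. falciparum; decreased luminescence indicates inhibited growth, aimed at apicoplast-acting delayed death.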
Starred values were filed as active, the others as inactive; ? = inconclusive; . = no result given; [ ] = another dose, or the depositor's remark. An excerpt weighted towards active compounds, which were near 22% of everything screened. Unless noted, calls come from the whole dose curve; as a rule, active = well fitted inhibition curve with a large enough effect; inconclusive = small, poorly fitted or top-dose-only effect, or another doubt; inactive = no such curve, though single readings can be large or run the other way.

SMILES	Pf growth 48h	Shiga inhibitor	LmPK inhibitor	CHX counter	Pf growth 96h
O=C(Nc1cc(C(F)(F)F)ccc1N1CCCC1)C1CCCO1 (stereo not given)	-8.9%	.	.	.	-20.1%
CO/N=C1\CN(c2nc3c(cc2F)c(=O)c(C(=O)O)cn3C2CC2)CC1CN (stereo not given)	1.9µM*	.	.	.	1.69µM*
Cc1cccc(CNC(=O)c2ccccc2NC(=O)C2=CSCCO2)c1	-20.7%	8.8	1.5%	6.4	?
Cc1nn(C)c(C)c1CNC(=O)Nc1ccc(Cl)cc1	241.5%	145.2*	-3.2%	72.6*	-4.7%
CCOc1ccccc1NC(=O)CCC(=O)Nc1nnc(C2CCCCC2)s1	-12.7%	10.7	0.1%	3.7	?
C#Cc1cccc(NC(=O)c2ccc3c(c2)C(=O)N(Cc2cccnc2)C3=O)c1	0.5%	-11.9	-7.0%	38.8*	26.5%
O=c1[nH]c(-c2ccccc2)nc2sc(-c3ccccc3)cc12	180.0%	16.9	-0.1%	22.5	314.0%
Cc1ccc(/C=N/NC(=O)c2cccnc2)o1	-6.6%	-7.7	-0.6%	6.0	?
CCOc1ccc(C2C(C(=O)c3cccs3)=C(O)C(=O)N2Cc2cccnc2)cc1OC (stereo not given)	14.4%	59.8*	6.1%	34.1*	-6.5%
O=C(O)[C@H](Cc1c[nH]c2ccccc12)N1C(=O)C2=CCCC=C2C1=O	.	3.5	.	-2.9	.
Cc1cc(CN(C)Cc2ccc(OCC(O)CN(C)Cc3ccccc3)cc2)on1 (stereo not given)	-15.2%	-8.0	3.7%	-1.6	?
CCN(CC(=O)Nc1ccccc1C(F)(F)F)C(=O)CCS(=O)(=O)c1ccc(C)cc1	12.7%	.	.	.	1.8%
C[n+]1ccccc1/C=C/c1ccc2ncccc2c1	1.17µM*	40.0*	-1.9%	27.3*	?
COC(CNc1nc(SC)nc2sc3c(c12)CCN(C)C3)OC	?	-6.4	-3.3%	-3.0	5.22µM*
COc1ccc(-c2c(-c3ccc(OCC(=O)NN)cc3O)n[nH]c2C)cc1	?	-10.7	2.6%	-2.5	9.28µM*
O=c1[nH]c(=O)n(Cc2ccccc2)c2c1CCC2	1.0%	1.4	1.7%	3.6	.
O=C(c1cc(-c2cccc(O)c2)on1)N1CCCC1	235.3%	62.0*	-11.3%	37.4*	4.9%
Clc1cccc(Cl)c1CSc1nnc2ccccn12	33.0%	22.4	-0.3%	0.7	-28.4%
Cc1ccc(C)c(Cn2c3ccccc3c3cnn(CC(=O)NCCN4CCOCC4)c(=O)c32)c1	?	3.0	1.1%	-5.2	9.28µM*
COC(=O)C1C(=O)C=C(Nc2ccc(F)cc2F)CC1c1ccc(OC)cc1 (stereo not given)	0.7%	20.6	-6.7%	21.2	-4.8%
O=C(CSc1nc2cc(Cl)ccc2s1)NC1CCCc2ccccc21 (stereo not given)	-3.9%	3.8	-2.4%	-4.3	-7.8%
Cc1cc(C(=O)Cn2c(CO)nc3ccccc32)c(C)n1C	?	14.2	-3.0%	10.7	-5.5%
COc1ncccc1-c1nnn(-c2ccc(Cl)nc2)n1	102.2%	41.6	-2.9%	19.6*	140.5%
CN(Cc1ccccc1)CC(O)COc1ccc(CNCCc2cccnc2)cc1 (stereo not given)	5.22µM*	-18.5	2.9%	-1.4	1.4%
CCN(CC)CCN(Cc1cc2ccc(C)cc2[nH]c1=O)C(=S)Nc1ccccc1C(=O)OC	13.1µM*	-15.4	4.0%	-1.9	47.4%
SMILES	Pf growth 48h	Shiga inhibitor	LmPK inhibitor	CHX counter	Pf growth 96h
Cc1cc(C)c2sc(N(CCN(C)C)C(=O)CCS(=O)(=O)c3ccccc3)nc2c1	?	32.7	9.1%	1.5	?
CC(Sc1ccc2c(c1)OCCO2)C(=O)Nc1ccc2c(c1)OCO2 (stereo not given)	-10.4%	30.4	2.6%	-1.6	-7.7%
COc1ccccc1-c1c(C(F)(F)F)oc2cc(OC(=O)c3ccc([N+](=O)[O-])cc3)ccc2c1=O	-2.0%	-7.6	2.3%	-3.8	?
CCN(C(=O)Cn1cnc2c1c(=O)n(C)c(=O)n2C)C1CCCCC1	65.3%	.	.	.	57.3%
COC(=O)c1ccc(CSCc2ccc(C#N)cc2)cc1	5.4%	75.0*	-0.3%	43.0*	12.1%
Cc1ccc(NC(=O)C(C)Sc2nnc(-c3cccnc3)o2)cc1 (stereo not given)	79.0%	3.0	-6.0%	-2.1	275.1%
COc1ccccc1C(=O)COC(=O)/C=C/c1ccccc1	45.5%	99.6*	-7.5%	53.3*	54.0%
CCCCC(=O)N/N=C/c1ccc(Sc2cccc3cccnc23)o1	0.0%	31.1	0.2%	38.8*	4.15µM*
Fc1ccccc1Nc1nc2c(s1)CCc1ccccc1-2	268.7%	85.5*	-4.6%	72.5*	1.5%
